Calls of active or inactive are those of the source. Unless noted, how the calls were made is not given here.
Tests used:
[1] = tested on: Wnt5a (protein binding on small-molecule microarray); assay: Wnt5a binders on small-molecule microarray, primary screen, biophysical, 635/667 nm fluorescence (AID 1142); conditions: 635 nm fluorescence, higher = more signal;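 further: fluorescence read at 667 nm with signal to noise per printed feature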
[2] = cell viability in Huh7 cells, primary screen, cytotoxicity control for HCV replication inhibitor project, CellTiter-Glo luminescence, basal, 48 h (AID 1143); conditions: Huh7 HCV replicon, higher = more signal, called active from +8 up or from −8 down;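 further: Huh7 hepatoma cells carrying a hepatitis C replication reporter with no stimulus; test concentration not given here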
[3] = P. aeruginosa biofilm formation inhibitors, primary screen, PAO1 strain, BacTiter-Glo luminescence, LB-PBS (AID 1144); conditions: 12 h, higher = more signal
[4] = CREB reporter modulators without forskolin, primary screen, cell-based, PC12, CRE-LacZ reporter, unstimulated (AID 1145); conditions: no forskolin, luminescence, 4.5 h, higher = more signal, called active from +8 up or from −8 down
[5] = CREB reporter modulators under forskolin, primary screen, cell-based, PC12, CRE-LacZ reporter, forskolin-stimulated (AID 1146); conditions: luminescence, 4.5 h, higher = more signal, called active from +8 up or from −8 down;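 further: PC12 cells with 6xCRE LacZ reporter stimulated by forskolin 10 µM; beta-galactosidase reporter signal reflecting CREB driven transcription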
[6] = target: Streptavidin (Streptomyces avidinii) (UniProt P22629); assay: streptavidin binders on small-molecule microarray, primary screen, artefact control for SMM compound annotation, biophysical, 635/667 nm fluorescence (AID 1147); conditions: streptavidin binding, higher = more signal;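 further: signal reflects streptavidin binding to arrayed compounds as a control protein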
[7] = small-molecule binders of probe aInhba, primary screen, biochemical, small-molecule microarray, 635/667 nm fluorescence (AID 1148); conditions: higher = more signal;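 further: score merges 667nm spot fluorescence with signal-to-noise for antibody binding to printed compounds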
Torsin-1A (Homo sapiens) [8] = target: Torsin-1A (Homo sapiens) (UniProt O14656); assay: torsin A binders from cell lysate, primary screen, small-molecule microarray, wild-type, 635/667 nm (AID 1149); conditions: COS7 hTOR1A-WT lysate, 635 nm fluorescence, higher = more signal
Torsin-1A (Homo sapiens) [9] = target: Torsin-1A (Homo sapiens) (UniProt O14656); assay: small-molecule binders of mutant TOR1A in lysate, primary screen, cell lysate, small-molecule microarray, COS7 lysate, 635/667 nm fluorescence (AID 1150); conditions: COS7 hTOR1A mutant lysate, 635 nm fluorescence, higher = more signal;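 further: score pools 667 nm emission and signal to noise measuring lysate protein binding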
[10] = tested on: Sonic hedgehog protein (Shh); assay: small-molecule binders of Shh protein, primary screen, biochemical, small-molecule microarray, 635/667 nm fluorescence (AID 1151); conditions: small-molecule microarray binding, 635 nm fluorescence; higher = more signal;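 further: Shh protein binding to compounds spotted on small-molecule microarray slides; score combines spot fluorescence intensity with signal-to-noise across triplicate slides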
[11] = E. coli DRC41 culture turbidity changes, primary screen, E. coli filamentation inducer project, strain DRC41, OD650, 48 h (AID 1152);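 further: E. coli MC1000 strain DRC41 lacking acrAB efflux pump and sulA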; conditions: E. coli DRC41 (acrAB sulA), higher = more signal, called active from +8 up or from −8 down
[12] = small-molecule binders of probe aLefty1, primary screen, biochemical, small-molecule microarray, 635/667 nm fluorescence (AID 1153); conditions: higher = more signal;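 further: score merges spot fluorescence with signal-to-noise ratio from the scanned slide images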
[13] = PSAC antagonists in infected red cells, primary screen, cell-based, P. falciparum Indochina, OD700, 1 h (AID 1154); conditions: P. falciparum Indochina infected RBC osmotic lysis, higher = more signal, called active from +8 up or from −8 down
[14] = PSAC antagonists in infected red cells, primary screen, cell-based, P. falciparum Indochina, OD700, 2 h (AID 1155);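 further: lysis reports solute entry through the parasite surface anion channel PSAC; channel blockers reduce lysis of infected cells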; conditions: P. falciparum Indochina infected erythrocytes, osmotic lysis OD700; higher = more signal, called active from +8 up or from −8 down
[15] = osmotic lysis modulators in infected erythrocytes, primary screen, PSAC antagonist project, cell-based, P. falciparum Indochina, OD700, 3 h (AID 1156); conditions: higher = more signal, called active from +8 up or from −8 down
[16] = PSAC antagonists in infected red cells, primary screen, cell-based, P. falciparum Indochina, OD700, 18 h (AID 1157); conditions: P. falciparum Indochina infected erythrocytes, osmotic lysis OD700, 18 h; higher = more signal, called active from +8 up or from −8 down
[17] = modulators of S6 phosphorylation in cells, primary screen, cell-based, A549, cytoblot, luminescence, serum-stimulated (AID 1158); conditions: A549 phospho-S6 cytoblot, 5 h, higher = more signal;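 further: serum-stimulated A549 lung adenocarcinoma cells; signal is phosphorylated S6 detected by cytoblot immunostaining with HRP secondary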
[18] = target: NADPH oxidase 2 (Homo sapiens) (UniProt P04839); assay: NOX2-dependent H2O2 signal modulators, primary screen, NOX inhibitor project, cell-based, HEK293-NOX2, PMA-stimulated, Amplex Red fluorescence (AID 1159); conditions: 45 min, higher = more signal, called active from +8 up or from −8 down; further: test concentration not given here
[19] = target: NADPH oxidase 4 (Homo sapiens) (UniProt Q9NPH5); assay: NOX4-dependent H2O2 signal modulators, primary screen, NOX inhibitor project, cell-based, HEK293-NOX4, tetracycline-induced, Amplex Red fluorescence (AID 1160); conditions: 45 min, higher = more signal, called active from +8 up or from −8 down
[20] = target: NADPH oxidase 5 (Homo sapiens) (UniProt Q96PH1); assay: NOX5-dependent H2O2 signal modulators, primary screen, NOX inhibitor project, cell-based, HEK293-NOX5, Amplex Red fluorescence (AID 1161); conditions: HEK293-NOX5, ionomycin, 45 min, higher = more signal
NADPH oxidase 5 (Homo sapiens), sequence (Q96PH1 whole entry, looked up): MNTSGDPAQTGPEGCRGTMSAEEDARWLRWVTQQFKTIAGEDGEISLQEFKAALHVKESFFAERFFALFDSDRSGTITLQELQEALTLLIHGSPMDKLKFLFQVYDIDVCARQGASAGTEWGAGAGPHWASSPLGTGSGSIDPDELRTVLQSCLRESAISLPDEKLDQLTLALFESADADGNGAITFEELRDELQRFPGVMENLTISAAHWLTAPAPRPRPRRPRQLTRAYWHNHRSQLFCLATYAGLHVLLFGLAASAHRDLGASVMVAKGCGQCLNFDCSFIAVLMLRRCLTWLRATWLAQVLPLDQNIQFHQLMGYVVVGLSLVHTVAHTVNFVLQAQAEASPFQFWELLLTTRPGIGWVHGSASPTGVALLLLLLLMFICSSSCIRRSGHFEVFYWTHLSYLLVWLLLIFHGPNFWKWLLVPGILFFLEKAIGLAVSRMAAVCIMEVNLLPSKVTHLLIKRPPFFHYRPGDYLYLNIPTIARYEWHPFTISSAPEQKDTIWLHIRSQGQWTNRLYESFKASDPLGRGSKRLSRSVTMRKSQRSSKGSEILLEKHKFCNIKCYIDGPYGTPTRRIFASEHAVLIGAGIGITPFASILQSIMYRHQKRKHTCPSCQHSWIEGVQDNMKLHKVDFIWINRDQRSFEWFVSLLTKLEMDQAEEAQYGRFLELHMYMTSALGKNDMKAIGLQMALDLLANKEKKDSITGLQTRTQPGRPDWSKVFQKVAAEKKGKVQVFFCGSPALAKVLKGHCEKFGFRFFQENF

NADPH oxidase 4 (Homo sapiens), sequence (Q9NPH5 whole entry, looked up): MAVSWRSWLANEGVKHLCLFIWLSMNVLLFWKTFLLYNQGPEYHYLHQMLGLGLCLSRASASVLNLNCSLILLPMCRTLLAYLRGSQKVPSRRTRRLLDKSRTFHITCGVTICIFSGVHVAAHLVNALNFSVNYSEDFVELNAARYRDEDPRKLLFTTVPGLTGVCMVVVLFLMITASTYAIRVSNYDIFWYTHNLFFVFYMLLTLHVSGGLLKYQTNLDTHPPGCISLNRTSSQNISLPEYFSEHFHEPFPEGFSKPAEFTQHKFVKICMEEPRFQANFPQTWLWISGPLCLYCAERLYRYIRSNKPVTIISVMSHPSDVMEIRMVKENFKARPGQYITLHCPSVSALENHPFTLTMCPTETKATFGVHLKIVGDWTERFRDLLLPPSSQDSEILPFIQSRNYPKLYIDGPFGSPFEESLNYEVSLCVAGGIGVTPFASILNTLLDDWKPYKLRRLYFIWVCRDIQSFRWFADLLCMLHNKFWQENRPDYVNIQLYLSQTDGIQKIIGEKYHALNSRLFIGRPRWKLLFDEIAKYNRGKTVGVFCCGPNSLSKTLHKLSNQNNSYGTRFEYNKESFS
NADPH oxidase 2 (Homo sapiens), sequence (P04839 whole entry, looked up): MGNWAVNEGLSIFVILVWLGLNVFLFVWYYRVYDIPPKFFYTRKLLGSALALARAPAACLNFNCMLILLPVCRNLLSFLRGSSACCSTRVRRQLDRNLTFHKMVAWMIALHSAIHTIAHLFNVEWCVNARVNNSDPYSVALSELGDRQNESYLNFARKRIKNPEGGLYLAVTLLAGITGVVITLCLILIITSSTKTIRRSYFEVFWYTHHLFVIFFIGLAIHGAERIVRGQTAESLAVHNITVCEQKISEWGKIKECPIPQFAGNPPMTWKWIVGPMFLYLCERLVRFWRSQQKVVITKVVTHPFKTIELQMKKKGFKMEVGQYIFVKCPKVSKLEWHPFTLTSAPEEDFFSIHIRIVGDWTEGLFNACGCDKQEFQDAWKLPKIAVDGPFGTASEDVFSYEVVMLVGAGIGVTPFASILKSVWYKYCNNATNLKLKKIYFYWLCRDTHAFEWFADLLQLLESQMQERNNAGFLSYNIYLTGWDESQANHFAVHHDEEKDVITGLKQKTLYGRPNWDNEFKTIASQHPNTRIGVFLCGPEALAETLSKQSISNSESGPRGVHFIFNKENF
Streptavidin (Streptomyces avidinii), sequence (P22629 whole entry, looked up): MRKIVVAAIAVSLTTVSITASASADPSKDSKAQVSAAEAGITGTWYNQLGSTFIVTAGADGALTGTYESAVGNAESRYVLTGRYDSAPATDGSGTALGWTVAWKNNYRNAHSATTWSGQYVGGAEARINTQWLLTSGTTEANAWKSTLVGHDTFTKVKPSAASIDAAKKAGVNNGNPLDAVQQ
Torsin-1A (Homo sapiens), sequence (O14656 whole entry, looked up): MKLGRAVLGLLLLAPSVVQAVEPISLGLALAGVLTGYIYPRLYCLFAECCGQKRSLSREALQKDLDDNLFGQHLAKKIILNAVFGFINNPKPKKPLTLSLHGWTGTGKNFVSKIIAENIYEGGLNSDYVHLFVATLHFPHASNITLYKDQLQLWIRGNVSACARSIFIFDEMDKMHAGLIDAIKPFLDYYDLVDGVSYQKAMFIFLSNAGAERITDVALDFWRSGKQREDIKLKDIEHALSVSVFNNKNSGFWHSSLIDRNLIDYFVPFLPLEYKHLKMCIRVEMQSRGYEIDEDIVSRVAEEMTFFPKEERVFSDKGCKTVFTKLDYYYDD

COc1cc(C(O)C2C=CC3C(=O)NC(=O)C3N2Nc2ccccn2)cc(OC)c1OC (stereo not given)
composite z-score [1]: 0.147 | z-score [2]: 0.969 (inactive) | z-score [3]: 0.0747 (inactive) | z-score [4]: 0.0467 (inactive) | z-score [5]: 0.329 (inactive) | composite z-score [6]: 0.0266 | composite z-score [7]: 0.0448 | composite z-score (Torsin-1A (Homo sapiens) [8]): 0.366 | composite z-score (Torsin-1A (Homo sapiens) [9]): 0.291 | composite z-score [10]: 0.371 | z-score [11]: -1.57 (inactive) | composite z-score [12]: 0.19 | z-score [13]: 0.0115 (inactive) | z-score [14]: 0.297 (inactive) | z-score [15]: -0.928 (inactive) | z-score [16]: 0.409 (inactive) | z-score [17]: -1.21 | z-score [18]: -1.42 (inactive) | z-score [19]: -3.26 (inactive) | z-score [20]: -2.9

C=CCNC(=O)[C@H]1[C@@H]2C(=O)O[C@@H](c3ccccc3)[C@@H](c3ccccc3)N2[C@@H](c2ccccc2OCCO)[C@]12C(=O)Nc1ccc(C#CCC(C(=O)OC)C(=O)OC)cc12
composite z-score [1]: 0.761 | z-score [2]: -3.8 (inactive) | z-score [3]: 0.608 (inactive) | z-score [4]: -0.0784 (inactive) | z-score [5]: 0.876 (inactive) | composite z-score [6]: 0.999 | composite z-score [7]: 0.277 | composite z-score (Torsin-1A (Homo sapiens) [8]): 0.954 | composite z-score (Torsin-1A (Homo sapiens) [9]): 1.06 | composite z-score [10]: 1.84 | z-score [11]: 0.0038 (inactive) | composite z-score [12]: 0.924 | z-score [13]: 5.08 (inactive) | z-score [14]: 1.84 (inactive) | z-score [15]: -0.223 (inactive) | z-score [16]: 0.909 (inactive) | z-score [17]: -0.318 | z-score [18]: 1.62 (inactive) | z-score [19]: 0.834 (inactive) | z-score [20]: 1.5

CCC[C@@H]1C[C@@]1(CCC)[C@@H](NC(=O)c1ccccc1)c1cccc(Cl)c1
composite z-score [1]: 2.05 | z-score [2]: -0.246 (inactive) | z-score [3]: 0.0208 (inactive) | z-score [4]: 0.776 (inactive) | z-score [5]: 0.485 (inactive) | composite z-score [6]: 2.17 | composite z-score [7]: 1.32 | composite z-score (Torsin-1A (Homo sapiens) [8]): 0.0875 | composite z-score (Torsin-1A (Homo sapiens) [9]): 0.512 | composite z-score [10]: -1.33 | z-score [11]: -1 (inactive) | composite z-score [12]: 2.15 | z-score [13]: 0.534 (inactive) | z-score [14]: 0.364 (inactive) | z-score [15]: 0.277 (inactive) | z-score [16]: 0.839 (inactive) | z-score [17]: -0.841 | z-score [18]: 0.46 (inactive) | z-score [19]: -0.107 (inactive) | z-score [20]: 0.328

COCCOC(=O)N1C(=O)[C@@]2(c3ccccc31)[C@H](C(=O)N1CCc3cc(OC)c(OC)cc3C1)[C@H]1C(=O)O[C@H](c3ccccc3)[C@H](c3ccccc3)N1[C@@H]2c1ccc(OCCO)cc1
composite z-score [1]: 0.146 | z-score [2]: -0.704 (inactive) | z-score [3]: 0.73 (inactive) | z-score [4]: 0.685 (inactive) | z-score [5]: -0.653 (inactive) | composite z-score [6]: 0.547 | composite z-score [7]: 0.0569 | composite z-score (Torsin-1A (Homo sapiens) [8]): 0.0657 | composite z-score (Torsin-1A (Homo sapiens) [9]): 1.21 | composite z-score [10]: 1.41 | z-score [11]: 1.12 (inactive) | composite z-score [12]: 0.18 | z-score [13]: 5.69 (inactive) | z-score [14]: 1.85 (inactive) | z-score [15]: 0.757 (inactive) | z-score [16]: 0.983 (inactive) | z-score [17]: 0.0824 | z-score [18]: 0.238 (inactive) | z-score [19]: 0.974 (inactive) | z-score [20]: 1.19

COc1cc2c(cc1O)C(C1CC1)N(Cc1sc3ccccc3c1Cl)CC2 (stereo not given)
composite z-score [1]: -0.207 | z-score [2]: -5.05 (inactive) | z-score [3]: 1.26 (inactive) | z-score [4]: -0.671 (inactive) | z-score [5]: 1.82 (inactive) | composite z-score [6]: 0.583 | composite z-score [7]: -0.024 | composite z-score (Torsin-1A (Homo sapiens) [8]): 1.45 | composite z-score (Torsin-1A (Homo sapiens) [9]): 0.982 | composite z-score [10]: -0.206 | z-score [11]: -1.54 (inactive) | composite z-score [12]: -0.0162 | z-score [13]: 13.1 (active) | z-score [14]: 3.41 (inactive) | z-score [15]: -0.449 (inactive) | z-score [16]: 1.33 (inactive) | z-score [17]: -0.0956 | z-score [18]: -4.57 (inactive) | z-score [19]: -2.68 (inactive) | z-score [20]: -3.45

COc1ccc(C(O)C2C=CC3C(=O)N(Cc4ccccc4)C(=O)C3N2n2cnnc2)cc1OCc1ccccc1 (stereo not given)
composite z-score [1]: 0.0401 | z-score [2]: -2.81 (inactive) | z-score [3]: -2.01 (inactive) | z-score [4]: -0.424 (inactive) | z-score [5]: -0.0263 (inactive) | composite z-score [6]: 0.296 | composite z-score [7]: -0.0962 | composite z-score (Torsin-1A (Homo sapiens) [8]): -0.476 | composite z-score (Torsin-1A (Homo sapiens) [9]): 0.562 | composite z-score [10]: -0.733 | z-score [11]: 0.209 (inactive) | composite z-score [12]: 0.142 | z-score [13]: 1.3 (inactive) | z-score [14]: 0.0118 (inactive) | z-score [15]: 0.372 (inactive) | z-score [16]: -1.82 (inactive) | z-score [17]: 1.42 | z-score [18]: -0.361 (inactive) | z-score [19]: -0.079 (inactive) | z-score [20]: 0.384

C=C(COC)/C(=C/C[C@@H](OC(C)=O)c1ccc(OCCO)cc1)c1cnc2ccccc2c1
composite z-score [1]: 0.837 | z-score [2]: -2.22 (inactive) | z-score [3]: -0.826 (inactive) | z-score [4]: 3.77 (inactive) | z-score [5]: -0.861 (inactive) | composite z-score [6]: 1.36 | composite z-score [7]: -0.0403 | composite z-score (Torsin-1A (Homo sapiens) [8]): -0.148 | composite z-score (Torsin-1A (Homo sapiens) [9]): 0.647 | composite z-score [10]: 1.75 | z-score [11]: 2.11 (inactive) | composite z-score [12]: 0.127 | z-score [13]: 20.2 (active) | z-score [14]: 3.53 (inactive) | z-score [15]: 0.844 (inactive) | z-score [16]: -0.282 (inactive) | z-score [17]: 1.81 | z-score [18]: -2.04 (inactive) | z-score [19]: -0.287 (inactive) | z-score [20]: -1.08

C[C@H]1NC(=O)[C@@]23C(=O)N[C@@H](Cc4ccccc4)C2[C@H](C)[C@@]2(C)O[C@H]2C3/C=C/C/C=C\CNC(=O)[C@@H]2CCCN2C1=O (stereo not given in full)
composite z-score [1]: 0.168 | z-score [2]: -0.0568 (inactive) | z-score [3]: -0.545 (inactive) | z-score [4]: 1.03 (inactive) | z-score [5]: 0.647 (inactive) | composite z-score [6]: 0.301 | composite z-score [7]: -0.0589 | composite z-score (Torsin-1A (Homo sapiens) [8]): 0.396 | composite z-score (Torsin-1A (Homo sapiens) [9]): -0.103 | composite z-score [10]: 1.73 | z-score [11]: -0.0438 (inactive) | composite z-score [12]: -0.0046 | z-score [13]: 0.306 (inactive) | z-score [14]: 0.189 (inactive) | z-score [15]: 0.159 (inactive) | z-score [16]: 0.108 (inactive) | z-score [17]: -0.199 | z-score [18]: -0.0374 (inactive) | z-score [19]: 1.41 (inactive) | z-score [20]: 0.41

COc1ccc(C(=O)Nc2ccc(CN3C(=O)[C@]4(O[C@H](CCO)[C@@H]([Si](C)(C)c5ccc(OC)cc5)[C@@H]4C)c4ccccc43)cc2)cc1
composite z-score [1]: 0.406 | z-score [2]: -7.95 (inactive) | z-score [3]: -0.925 (inactive) | z-score [4]: 8.84 (active) | z-score [5]: -1.89 (inactive) | composite z-score [6]: 0.566 | composite z-score [7]: 0.0014 | composite z-score (Torsin-1A (Homo sapiens) [8]): 0.108 | composite z-score (Torsin-1A (Homo sapiens) [9]): 0.165 | composite z-score [10]: 1.48 | z-score [11]: -1.37 (inactive) | composite z-score [12]: 0.199 | z-score [13]: 5.29 (inactive) | z-score [14]: 2.11 (inactive) | z-score [15]: -0.205 (inactive) | z-score [16]: 2.12 (inactive) | z-score [17]: -1.38 | z-score [18]: -6.37 (inactive) | z-score [19]: -2.55 (inactive) | z-score [20]: -1.54
